G9a block – qHTS Assay for Inhibitors of Histone Lysine Methyltransferase G9a; Histone-lysine N-methyltransferase EHMT2 (Homo sapiens), Q96KQ7; G9a H3K9 monomethylation, AlphaScreen, 2 h; Potency, µM (series often up to 102 µM), inactives show top-dose activity, negative = inhibition, hits mostly inhibitors; hit rate 8.8% among 350,000; AID 504332, 2011; note: potency is the fitted concentration of half-maximal effect; % is set by controls: 0 for no effect and ±100 for the full control effect; nearly all actives have a fitted effect of over 75% in size
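AlphaScreen read-out: biotin-H3K9 peptide (500 nM) methylation by 20 nM enzyme with 20 uM SAM, 2 h at room temperature after 15 min compound preincubation; anti-monomethyl H3K9 antibody plus donor/acceptor beads, 10 min dark.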
BAZ2B block – qHTS Assay for Inhibitors of BAZ2B; AlphaScreen BAZ2B-H3K14Ac peptide displacement; Potency, µM (titrated, usually from 114 µM), without a hit: at the highest dose activity change, negative = inhibition, most hits filed as inhibitors; hit rate 4.4% among 360,000; AID 504333, 2011; note: potency is the fitted concentration of half-maximal effect; % is set by controls: 0 for no effect and ±100 for the full control effect; nearly all actives have a fitted effect of over 60% in size
Target sequence (Q9UIF8 whole entry, looked up): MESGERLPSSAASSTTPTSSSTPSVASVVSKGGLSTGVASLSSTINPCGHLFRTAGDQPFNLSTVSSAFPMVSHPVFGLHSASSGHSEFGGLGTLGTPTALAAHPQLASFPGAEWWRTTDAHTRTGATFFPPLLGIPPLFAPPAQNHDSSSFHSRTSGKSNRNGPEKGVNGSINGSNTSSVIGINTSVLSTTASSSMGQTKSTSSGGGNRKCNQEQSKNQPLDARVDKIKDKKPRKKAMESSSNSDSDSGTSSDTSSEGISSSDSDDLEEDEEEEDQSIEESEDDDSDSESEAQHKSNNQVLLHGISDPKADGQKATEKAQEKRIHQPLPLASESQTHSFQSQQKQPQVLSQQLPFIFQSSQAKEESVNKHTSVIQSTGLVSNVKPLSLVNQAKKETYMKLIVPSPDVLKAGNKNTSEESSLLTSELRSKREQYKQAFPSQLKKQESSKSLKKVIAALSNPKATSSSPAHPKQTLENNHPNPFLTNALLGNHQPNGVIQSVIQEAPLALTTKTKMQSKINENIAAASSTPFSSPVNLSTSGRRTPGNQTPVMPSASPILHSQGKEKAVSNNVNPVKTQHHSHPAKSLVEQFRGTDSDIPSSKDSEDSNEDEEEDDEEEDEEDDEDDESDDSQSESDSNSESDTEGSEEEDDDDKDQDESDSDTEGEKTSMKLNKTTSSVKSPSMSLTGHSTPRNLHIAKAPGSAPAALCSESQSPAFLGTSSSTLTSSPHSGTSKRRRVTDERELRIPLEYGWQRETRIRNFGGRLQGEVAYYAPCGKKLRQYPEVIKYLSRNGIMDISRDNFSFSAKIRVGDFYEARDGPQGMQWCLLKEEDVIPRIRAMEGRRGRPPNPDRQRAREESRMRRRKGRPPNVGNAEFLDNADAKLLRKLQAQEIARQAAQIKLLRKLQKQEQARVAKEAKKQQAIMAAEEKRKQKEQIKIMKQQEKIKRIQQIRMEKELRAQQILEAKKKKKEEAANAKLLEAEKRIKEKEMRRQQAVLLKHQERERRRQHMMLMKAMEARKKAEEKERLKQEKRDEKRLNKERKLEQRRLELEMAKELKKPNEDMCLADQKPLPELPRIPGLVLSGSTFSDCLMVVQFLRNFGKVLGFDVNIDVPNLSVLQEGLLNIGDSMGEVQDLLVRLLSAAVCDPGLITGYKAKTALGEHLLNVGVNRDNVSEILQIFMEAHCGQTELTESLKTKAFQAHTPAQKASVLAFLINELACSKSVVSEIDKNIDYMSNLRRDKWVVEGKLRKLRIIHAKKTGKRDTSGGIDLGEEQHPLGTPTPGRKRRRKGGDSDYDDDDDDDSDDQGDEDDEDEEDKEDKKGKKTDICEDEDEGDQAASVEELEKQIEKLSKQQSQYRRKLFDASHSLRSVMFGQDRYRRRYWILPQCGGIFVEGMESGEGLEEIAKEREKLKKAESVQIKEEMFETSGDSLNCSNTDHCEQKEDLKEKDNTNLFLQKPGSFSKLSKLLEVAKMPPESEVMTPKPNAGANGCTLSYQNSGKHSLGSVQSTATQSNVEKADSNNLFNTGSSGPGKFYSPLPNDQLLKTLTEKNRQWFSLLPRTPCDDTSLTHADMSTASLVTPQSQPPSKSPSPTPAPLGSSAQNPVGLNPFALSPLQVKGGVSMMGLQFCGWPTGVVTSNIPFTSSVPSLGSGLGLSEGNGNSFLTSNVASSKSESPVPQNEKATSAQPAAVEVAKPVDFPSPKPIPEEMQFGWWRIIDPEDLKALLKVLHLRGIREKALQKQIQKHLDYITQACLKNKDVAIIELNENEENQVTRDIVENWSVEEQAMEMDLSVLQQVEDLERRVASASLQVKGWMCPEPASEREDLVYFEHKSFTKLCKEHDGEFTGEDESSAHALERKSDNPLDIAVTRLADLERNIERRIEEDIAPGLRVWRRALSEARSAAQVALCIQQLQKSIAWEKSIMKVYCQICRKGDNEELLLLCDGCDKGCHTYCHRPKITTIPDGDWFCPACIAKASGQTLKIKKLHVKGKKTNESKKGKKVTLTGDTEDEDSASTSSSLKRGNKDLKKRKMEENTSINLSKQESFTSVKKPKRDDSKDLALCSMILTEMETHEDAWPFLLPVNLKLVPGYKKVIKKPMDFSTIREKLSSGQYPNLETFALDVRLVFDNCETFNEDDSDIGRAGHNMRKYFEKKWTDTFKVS
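Complex of BAZ2B and biotin-H3K14Ac (50 nM apiece) forms over 30 min at RT, then faces library compounds up to 110 uM for another 30 min; AlphaScreen beads added, 20 min dark incubation, luminescence read.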
PLK1 PBD inh – qHTS for Inhibitors of PLK1-PDB (polo-like kinase 1 - polo-box domain): Primary Screen; Plk1 PBD binding of FITC phosphopeptide, fluorescence polarization; Potency, µM, for the others: max response, negative = inhibition, usual class: inhibitors; hit rate 2.8% among 360,000; AID 720504, 2013; note: potency is the fitted concentration of half-maximal effect; series mostly up to about 57 µM; % is set by controls: 0 for no effect and ±100 for the full control effect; nearly all actives have a fitted effect of over 65% in size
JMJD2A Tudor inh – qHTS Assay for Inhibitors of JMJD2A-Tudor Domain; Lysine-specific demethylase 4A (Homo sapiens), O75164; AlphaScreen JMJD2A-Tudor / H3K4me3 peptide binding; Potency, µM (highest dose often 114 µM), for inactives: at the top dose activity change, negative = inhibition, hits mostly inhibitors; hit rate 4.4% among 390,000; AID 504339, 2011; note: potency is the fitted concentration of half-maximal effect; % is set by controls: 0 for no effect and ±100 for the full control effect; nearly all actives have a fitted effect of over 50% in size
HP1b chromo inh – HTS for Inhibitors of HP1-beta Chromodomain Interactions with Methylated Histone Tails | Potency, µM (series often up to 114 µM), for inactives: at the top dose activity change, negative = inhibition, most hits filed as inhibitors | hit rate 0.56% among 390,000 | AlphaScreen HP1-beta / biotin-H3K9me3 peptide binding | Chromobox protein homolog 1 (Homo sapiens), P83916; note: potency is the fitted concentration of half-maximal effect; nearly all actives have a fitted effect of over 70% in size
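Compound inhibition of the preformed complex between 50 nM HP1-beta and 50 nM biotinylated H3K9me3 peptide was read by AlphaScreen. Buffer was PBS pH 7.4 with 0.01% Tween-20. Incubations ran 30 min at room temperature, with 10 ug/mL donor/acceptor beads.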
PI5P4Ka inh – qHTS for Inhibitors of phosphatidylinositol 5-phosphate 4-kinase (PI5P4K). AID 652105, 2013. max response, %. hit rate 1.2% among 330,000. PI5P4Kalpha enzyme, ADP-Glo luminescence, 60 min; hits give low values; active = max response of -50% or lower; inconclusive = between -30% and -50%; inactive = -30% or higher; note: value at the top dose of about 77 µM; % is set by controls: 0 for no effect and ±100 for the full control effect
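Compounds were pin-transferred onto PI5P4Kalpha and substrate in HEPES pH 7.4 buffer with EGTA, CHAPS and 5% DMSO. ATP (5 microM final) started the reaction, which ran 60 minutes at room temperature before ADP-Glo detection.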
Starred values were filed as active, the others as inactive; ? = inconclusive; . = no result given; [ ] = remark or other dose. In the library only some 12% were active in any assay of this set; here they are far more common. Unless noted, calls come from the whole dose curve; as a rule, active = well fitted curve in the direction sought with a large enough effect; inconclusive = small, poorly fitted or top-dose-only effect, or another doubt; inactive = no such curve, though single readings can be large; an effect the other way counts as inactive or inconclusive.

SMILES | G9a block | BAZ2B block | PLK1 PBD inh | JMJD2A Tudor inh | HP1b chromo inh | PI5P4Ka inh
COC(=O)CSc1nnc(-c2ccccc2OC)n1-c1ccc(C)cc1 | -9.4% | 7.5% | 26.7µM* | ? | -11.6% | -9.3
CC(=O)Nc1ccc(-c2csc(NCc3ccco3)n2)cc1 | 10µM* | -33.1% | ? | ? | -28.0% | -11.3
O=C(Nc1cccc(Cl)c1)N1Cc2ccccc2Oc2ncccc21 | -5.1%[59 µM] | -15.7% | . | -7.7% | 20.1% | .
Cc1ccc2c(CNCCc3ccco3)c(C(=O)O)n(Cc3ccc(F)cc3)c2c1 | ? | -34.8% | . | -25.3% | 15.5% | .
O=C(Nc1ccccc1)Nc1cccc(Cl)c1 | 9.7%[12.7 µM] | -0.6% | -1.7% | 8.8% | 34.5% | .
CCn1c(SCC(=O)c2ccc(O)c(O)c2)nnc1-c1ccccc1OC | ? | 79.4µM* | -4.1% | 28.2µM* | ? | -17.0
COc1ccc(NC(=O)c2cccc3c(=O)c4c([nH]c23)CCCC4)cc1 | -24.6%[59 µM] | -14.6% | . | -2.3% | 37.9% | .
O=C1/C(=C/c2ccccn2)SC(=S)N1Nc1ncc(C(F)(F)F)cc1Cl | . | . | ? | 50.1µM* | ? | -65.9*
O=S(=O)(NCCc1cn(S(=O)(=O)c2ccccc2)c2ccccc12)c1ccccc1 | . | . | . | 50.1µM* | 0.3% | .
Cc1ccc(C(=O)C=Cc2ccc3c(c2)OCO3)c(C)c1 | . | . | -3.3% | . | . | 15.4
CC1CCC(NC(=O)c2[nH]c(C(F)(F)F)nc2-c2ccccc2)CC1 (configuration not stated) | . | . | -1.7% | . | . | 10.4
COc1ccc(-c2nc(CS(=O)(=O)CC(=O)NC3CCCCC3C)c(C)o2)cc1 (configuration not stated) | 13.5% | -23.1% | 23.8µM* | ? | 2.4% | -13.6
CCN(c1ccc(OC)cc1)S(=O)(=O)c1ccc2[nH]c3c(c2c1)CCCCC3 | ? | ? | . | ? | -15.5% | .
COc1ccccc1CNC(=O)CCCCn1c(=O)c2ccccc2n(CC(=O)Nc2c(C)cc(C)cc2C)c1=O | 10.2%[59 µM] | -0.2% | . | -10.6% | 11.6% | .
N#C/C(=C\c1ccccc1OCc1ccc(C(=O)O)cc1)C(=O)Nc1ccc(O)cc1 | 50.1µM* | -33.1% | ? | -11.3%[11.4 µM] | ? | -4.1
CCOC(=O)c1cccc(NC(=O)NC(C)c2c(-n3cccc3)sc3c2CCN(C)C3)c1 (configuration not stated) | ? | ? | . | ? | 5.6% | .
CN(C)c1ccc(CC(=O)N2CCCC(c3cc(C(=O)Nc4ccc(C(C)(C)C)cc4)no3)C2)cc1 (configuration not stated) | . | . | 4.6% | . | . | -2.2
O=C(NC(=S)Nc1ccc2c(c1)OCCO2)c1ccco1 | 70.8µM* | ? | -23.6% | ? | -15.7% | -9.6
CC1(C)OC(=O)N(CC(=O)Nc2ccccc2)C1(C)O (configuration not stated) | -32.3% | -36.6% | 26.7µM* | -34.7% | 18.6% | -3.4
CCCn1c(=O)c2ccccc2n2c(SCC(=O)NCc3cccs3)nnc12 | ? | -1.0% | 26.7µM* | 25.1µM* | 1.7% | -7.9
COCCn1nnnc1C(c1ccc(OC)cc1OC)N1CCN(c2ccccc2)CC1 (configuration not stated) | ? | ? | -10.7% | ? | 3.1% | -5.5
CC1CCC(C(C)C)C(OC(=O)CSc2nccc(=O)[nH]2)C1 (configuration not stated) | 6.9% | -2.1% | -10.3% | 1.9% | 26.2% | .
COc1ccc(CSc2nnnn2Cc2ccccc2)cc1OC | 1.3%[12.7 µM] | -1.8% | -1.0% | -14.2% | -0.1% | .
Cc1ccc(S(=O)(=O)NCc2ccccc2)cc1C(=O)NCC1CCCO1 (configuration not stated) | 6.4% | 1.1% | 0.3% | -4.8% | 23.4% | 4.1
CCOC(=O)c1ccc(N/C(=N\S(=O)(=O)c2ccccc2C)c2ccccc2)cc1 | 12.4%[12.7 µM] | -29.4% | -6.8% | -20.7% | 5.1% | -2.6
SMILES | G9a block | BAZ2B block | PLK1 PBD inh | JMJD2A Tudor inh | HP1b chromo inh | PI5P4Ka inh
CC(C)c1nccn1S(=O)(=O)c1cc(Cl)ccc1Cl | -2.3%[59 µM] | -2.8% | -3.2% | -13.6% | 32.1% | -9.6
Cc1ccccc1-n1nc2c(c1NC(=O)c1c(-c3ccccc3Cl)noc1C)CSC2 | -3.4% | -8.1% | -11.0% | -19.0% | 6.2% | .
CN(C(=O)c1cccc(NC(=O)Cc2ccc(NC(=O)C3CCCN(C(=O)c4ccccc4)C3)cc2)c1)C1CCCC1 (configuration not stated) | . | . | -19.0% | -23.9% | 20.9% | 5.2
COc1cccc(CN2CCN(Cc3cccc(Br)c3)CC2)c1OC | ? | 20µM* | -1.4% | 3.16µM* | 22.4µM* | -7.4
CC(=O)c1ccc(NC(=O)C2C3C=CC(C3=C(c3ccccc3)c3ccccc3)C2C(=O)O)cc1 (configuration not stated) | ? | ? | 42.3µM* | -32.6% | 7.4% | -12.5
C[C@@H]1NC(=O)N[C@@H]1CCCCCC(=O)O | . | . | 0.0% | 1µM* | ? | 0.0
c1ccc2c(c1)CCN(C1CCCCC1)C2 | 20µM* | 79.4µM* | -11.3% | 25.1µM* | ? | 1.0
Cc1csc(NC(=O)c2cccs2)n1 | 12.7%[59 µM] | 7.0% | -2.5% | 3.8% | 39.5% | -0.4
CC(=O)c1ccc(S(=O)(=O)NCC(=O)NC(c2nc3ccccc3[nH]2)C(C)C)cc1 (configuration not stated) | . | . | 18.9µM* | -28.4% | 12.6% | -20.7
CCN(CCn1cccn1)Cc1c(C(=O)N2CCCCCCC2)nc2ccc(Cl)cn12 | 79.4µM* | -21.8% | -13.9% | -11.4% | 22.3% | -3.3
O=C1c2cccnc2C(=O)N1C1CCCCC1 | 107.6%[59 µM] | 79.4µM* | -4.6% | -7.7% | 30.9% | .
CCC(C)NC(=O)Cn1nc(Cc2ccncc2)c2ccccc2c1=O (configuration not stated) | -20.0%[2.33 µM] | -7.8% | 1.2% | -4.2% | 23.0% | -1.5
CCOc1ccccc1NC(=O)Cn1nc(N2CCN(c3ccccc3)CC2)ccc1=O | -31.9%[59 µM] | -27.4% | . | -26.0% | -2.8% | .
FC(F)(F)c1cccc(N2CCN(Cc3cccnc3)CC2)c1 | 14.1µM* | -33.6% | -5.9% | 1.26µM* | ? | 0.7
Cn1c(C(=O)N[C@@H](C(=O)O)c2ccccc2)cc2cc(F)ccc21 | 3.0% | -19.1% | -5.6% | -7.0% | 20.5% | 3.2
CC(C)(C)c1ccc(C(=O)Oc2ccc3c(c2)OCC3=O)cc1 | 50.1µM* | 6.2% | -16.2% | 4.7% | 35.0% | 9.6
Cc1ccccc1NC(=O)CSc1ccc(-c2cccs2)nn1 | 4.8%[59 µM] | -20.6% | . | -13.6% | 46.2% | .
CCCCNCCOCCSc1ccc(Cl)cc1 | 8.91µM* | ? | -1.3% | 1.41µM* | ? | -0.1

Source: PubChem (National Center for Advancing Translational Sciences (NCATS))
